Screening data from PubChem.
aSyn 5UTR act: Activators working through SNCA 5'UTR binding (MLPCN); alpha-synuclein 5'UTR reporter, activators screen; activity score, % (tested at 7.5 µM), hits read low; 300,000 tested, 7.1% active; AID 1814; in the data active = activity score below about -60%
Numbers stand for hits; i = inactive. These entries were drawn from the full list.

SMILES | aSyn 5UTR act
O=C(Nc1nccs1)c1sc2cc(Cl)ccc2c1Cl | -115.2
CCCc1ccc(-c2cc(C(=O)N/N=C/c3ccc([N+](=O)[O-])o3)c3ccccc3n2)cc1 | -75
COc1ccc(S(=O)(=O)Nc2cc3c(C(C)=O)c(C)oc3c3ccccc23)cc1 | i
CC(C)c1ccc(/C=C2\CC/C(=C\C=N\N(C)C)C2=O)cc1 | -73
O=C(Nc1ccccc1)c1ccc(-c2ccccc2)s1 | -215
CC(C)C(=O)N1CCN(c2nc3ccc(Cl)cc3s2)CC1 | -140
CC(=O)c1c(C)[nH]c(C(=O)Nc2ccc(C)cc2Br)c1C | -131
COc1ccc(C(=O)NCc2cc3ccccc3n2C)cc1 | -92
CCCC(=O)NC(=S)Nc1nc(-c2ccc(OC)cc2)cs1 | -65.3
CC(C)(C)c1ccc(-c2noc(CCC(=O)NCC3CCCO3)n2)cc1 (stereo not given) | i
C=CC[n+]1c(-c2ccc(C)cc2)csc1Nc1ccc(NC(C)=O)cc1 | i
CCOc1ccc(C(=O)COC(=O)c2c(-c3ccccc3)noc2C)cc1 | -63
COc1ccc(C(=O)Oc2ccc3oc(=O)sc3c2)cc1 | -88.8
FC(F)Sc1ccc(N=C2NN=C(c3ccc4c(c3)OCCO4)CS2)cc1 | -127
Cc1ccc(C(=O)NCCn2cc(SCC(=O)Nc3nnc(C)s3)c3ccccc32)cc1 | -109
CCCc1nc2oc3c(NCc4ccccn4)ncnc3c2c2c1COC(C)(C)C2 | i
Cc1ccc(C)c(OCc2nc3ccccc3[nH]2)c1 | -112.6
COc1cccc(/C=N/Nc2nc(C)cc(=O)[nH]2)c1OC | -79
CCOc1ccc(/C=C/C(=O)CCC(=O)O)cc1 | -79
Cc1ccc(/C=N/NC(=O)c2c[nH]c3ccccc23)s1 | -113
Cc1ccc(NC(=O)NCc2ccc3c(c2)OCO3)cc1C | -79
CC(C)(C)c1cc(NC(=O)c2cccs2)no1 | -77
O=C(Oc1c(CN2CCOCC2)cc(Cl)c2cccnc12)c1ccccc1F | i
Cc1cccc(NC(=S)NNC(=O)c2sccc2C)c1 | -134.2
CN(c1ccc(OCC(=O)Nc2nc(-c3ccccc3)cs2)cc1)S(=O)(=O)c1ccc(F)cc1 | -88
SMILES | aSyn 5UTR act
O=C(NC1CCCCC1)Sc1ccc(Cl)cc1 | -71.7
O=C(CN1CCCCC1)Nc1nc(-c2ccccc2)cs1 | -77
O=C(Nc1ccc(F)cc1)Nc1ccc(Cl)cn1 | -121.2
COc1ccc(C(CNC(=O)c2sccc2C)N2CCOCC2)cc1 (stereo not given) | -69.9
COc1ccc(Nc2oc(-c3ccc(Cl)cc3)nc2C#N)cc1 | -77
O=C(Nc1ccc(C(=O)N2CCCC2)cc1)c1ccc2c(c1)OCO2 | -69
Cc1[nH]c2ccccc2c1/C=N/Nc1nc2ccccc2[nH]1 | -228
CCOc1ccc(/C=N/Nc2ccccn2)cc1OC | -177
CCCCN1C=CC(=C2C(=O)c3ccccc3C2=O)C=C1 | i
CC(C)Oc1cccc(-c2cc(C(=O)NC(=S)N(C)c3ccccc3C(=O)O)c3ccccc3n2)c1 | -74.7
COc1ccc(OCc2nc3ccccc3[nH]2)cc1 | -113
Brc1ccc(C2=Nc3cccc4cccc(c34)N2)o1 | -74
Cc1ccc2oc(-c3cccc(NC(=O)Cn4cnc5c(=O)n(C)c(=O)n(C)c54)c3)nc2c1 | -119
OC(COc1ccc(Cl)cc1)CSc1ccccn1 (stereo not given) | -90.1
c1ccc2oc(-c3ccn[nH]3)cc2c1 | -120
CCOC(=O)c1sc2nccc(N(C)C)c2c1N=CNOCc1ccccc1 | -92
CC(/C=N/NC(=O)C(O)c1ccccc1)=C\c1ccccc1 (stereo not given) | -81
O=C(NCCc1ccccc1)c1ccccc1NS(=O)(=O)N1CCCC1 | -88
COc1cccc(CNc2ccc(F)c(Cl)c2)c1O | -184
COC(=O)c1ccc(N/C=C\C(=O)c2ccc3c(c2)OCO3)cc1 | -133
COc1ccc(CC(=O)n2nc(-c3ccc(Cl)cc3)nc2NCc2ccco2)cc1 | -105.2
CC(C)(C)c1ccc(C(=O)N2CCCCCC2=O)cc1 | i
O=C(Nc1ccccc1)c1ccc(-c2ccc(F)cc2)s1 | -206
COc1ccccc1CNc1ccc(Br)cn1 | -113
CCCCCCc1cc2cc(C(=O)Nc3cccc(OC)c3)c(=O)oc2cc1O | i
SMILES | aSyn 5UTR act
CN(C)Cc1c(-c2ccc(Cl)cc2)nc2ccccn12 | -151
Cc1cccnc1NC(=O)NC(=O)c1ccc(C(C)(C)C)s1 | -169
CN(C)c1ccc(NC(=S)NCC2CCCO2)cc1 (stereo not given) | -101
Cc1ccc(C(=O)Cn2c(-c3ccccc3)noc2=O)cc1 | -100
Cc1cc(C)c(NC(=O)CC(=O)c2ccccc2)c(Cl)c1 | -93
O=Cc1cccc(OCc2cccc3ccccc23)c1 | -117
Cc1cccc(NC(=O)c2cnc3scc(C)n3c2=O)c1 | -181.0
COc1ccc(NC(=O)Nc2nnc(C(C)(C)C)s2)cc1 | -67
COc1ccc(-c2nc(-c3ccc(C(=O)O)cc3)no2)cc1 | -90
Cc1ccc(-c2nc(NCc3ccco3)n(S(C)(=O)=O)n2)cc1 | -72
Oc1ccc(F)cc1-c1cc(-c2ccc3c(c2)OCCO3)n[nH]1 | -151
COc1cccc2cc(CC(=O)c3ccc(C)cc3C)c(=O)oc12 | -185
CCOc1ccc2nc3sc(C(=O)N4CCN(C)CC4)c(N)c3cc2c1 | -80
CN(C)Cc1c(C(=O)N/N=C/c2ccc(OCc3c(F)cccc3Cl)cc2)nnn1-c1nonc1N | -76
C/C(=N\OCC(=O)NCC(F)(F)F)c1cc2ccccc2o1 | -75.6
O=C(CSc1nncs1)Nc1ccc2c(c1)OCCO2 | -102.4
Cc1nc2cc(NC(=O)N3CCCCC3)ccc2n1C | -71
O=C(NCCCCCCOC1=NS(=O)(=O)c2ccccc21)C(=O)Nc1ccccc1 | -93.3
CCOC(=O)C(C)On1c(-c2ccc(Cl)cc2)nc2ccc([N+](=O)[O-])cc21 (stereo not given) | -176
CCC(=NCc1ccccc1)c1c(C(F)(F)F)[nH]n(-c2nc3ccccc3s2)c1=O | -111
O=C(OC1CCCCC1)c1cc2ccccc2oc1=O | -109
Cc1cc(C(=O)OCC(=O)NCc2ccco2)c(C)n1-c1ccc(F)cc1 | i
Clc1ccc(Nc2ccc(NCc3ccccc3)nn2)cc1 | -72
Cc1cccc(C(=O)Oc2ccc(/C=N/O)cc2)c1 | -72
COc1ccccc1OCCCC(=O)Nc1nccs1 | -97
SMILES | aSyn 5UTR act
c1ccc(Nc2nc3ccccc3n3nnnc23)cc1 | -74.5
CCn1c2ccccc2c2nc3cc(OC)c(OC)cc3nc21 | -78.5
O=C(N/N=C/c1cn(-c2ccccc2)nc1-c1cc2ccccc2o1)c1ccccc1Br | -115
CCN1C(=O)/C(=C\C=C2/C=CC=CN2CC)SC1=S | -125
CC(C)n1c(/C=C/c2ccccc2)nc2ccccc21 | -117.8
O=C(Oc1ccccc1)N1CCN(c2ccccc2F)CC1 | -65
CCOc1c2ccc(C(=O)NCCc3cccs3)cc2nn1CC | -130
COc1cc(OC)cc(-c2cc3nc(C)c(CCC(=O)NCc4ccccc4)c(C)n3n2)c1 | i
O=C(Nc1cccn2ncnc12)c1ccccc1 | -65
COc1cnn(-c2ccc(Br)cc2)c(=O)c1SCc1ccccc1 | -71
NC(=O)C1CC(=O)N(c2ccc(OCc3ccc([N+](=O)[O-])cc3)cc2)C1 (stereo not given) | -128
CCOC(=O)c1sc2nc(CSc3ccccc3)nc(N3CCCN(C)CC3)c2c1C | i
COC(=O)c1ccc(NC(=O)NC2CCCCC2)cc1 | -117
COc1cc(OC)nc(NC(=S)NC(=O)c2ccccc2)n1 | -69
COc1ccc(C(=O)/C=C/Nc2ccccn2)c(OC)c1 | -160
O=C(Nc1nc2ccccc2[nH]1)c1ccccc1F | i
Cc1ccc(OCC(=O)N/N=C/C=C/c2ccco2)c(Br)c1 | -64
Fc1cc(F)cc(NC(=S)N2CCC(c3ccccc3)C2)c1 (stereo not given) | -99
